Only some compounds are listed: those with a hit (about 2.4% of all), similar ones and a draw of the others.
D2 antag: HTS Assay for Allosteric Antagonists of the Human D2 Dopamine Receptor: Primary Screen for Antagonists. HEK293 TREx D2 cells, calcium flux, dopamine EC80. inhibition, % at 10 µM. 340,000 tested, 2% active. AID 485344, 2010; in the data active means inhibition above about 30%; inactive means below that, where a call was filed; further: 0% is about no effect
Target sequence (P14416 whole entry, looked up): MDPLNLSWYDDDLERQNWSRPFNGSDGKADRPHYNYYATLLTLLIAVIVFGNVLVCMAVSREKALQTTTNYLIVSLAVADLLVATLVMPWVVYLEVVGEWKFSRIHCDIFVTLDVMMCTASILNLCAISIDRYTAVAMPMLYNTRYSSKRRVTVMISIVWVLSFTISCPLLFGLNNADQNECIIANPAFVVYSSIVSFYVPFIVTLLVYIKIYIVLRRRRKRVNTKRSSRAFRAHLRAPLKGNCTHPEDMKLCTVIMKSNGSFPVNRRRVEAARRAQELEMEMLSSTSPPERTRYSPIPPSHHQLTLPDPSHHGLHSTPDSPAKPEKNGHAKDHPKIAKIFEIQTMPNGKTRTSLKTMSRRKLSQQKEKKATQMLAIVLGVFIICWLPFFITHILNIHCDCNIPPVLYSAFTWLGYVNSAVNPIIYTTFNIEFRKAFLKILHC
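Cells plated overnight at 30 C with tetracycline; no-wash calcium dye, 30–90 min RT; 10 s baseline; compound pinned; 180 s read; EC80 dopamine added; another 180 s read.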
D2 ag-1: HTS Assay for Allosteric Agonists of the Human D2 Dopamine Receptor: Primary Screen for Agonists; HEK293 T-REx D2 cells, calcium flux agonist mode; activation, % at 2 µM; 340,000 tested, 0.53% active;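 active means activation over 3 SD above normal in the single-dose calcium agonist read, cut at about 30% in these data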; further: 0% is about no effect
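Tetracycline-induced HEK293 T-REx cells with force-coupled D2 receptor, plated overnight at 30 C, loaded with no-wash calcium dye. After a 10 s baseline, compound was pin-added and calcium flux read kinetically for 180 s; calcium rises flagged agonists.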
D2 PAM-1: Beta-Arrestin HTS for Positive Allosteric Modulators of the Human D2 Dopamine Receptor: Potentiators. potentiation, % (concentration not given with the values). 360,000 tested, 0.23% active. D(2) dopamine receptor (Homo sapiens), P14416. DiscoveRx D2 beta-arrestin cells, luminescence, 90 min; 100% = 57 uM dopamine signal; in the data active means potentiation above about 50%
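PathHunter beta-arrestin assay in DiscoveRx D2 cells. Compounds were added with an EC20 of dopamine (50 nM final) for 90 min at 37 deg C. Luminescence was read 1 h after detection reagent, with 57 uM dopamine as the EC100 control.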
D2 ag-2: Beta-Arrestin HTS for Positive Allosteric Modulators of the Human D2 Dopamine Receptor: Agonists; DiscoveRx PathHunter D2 beta-arrestin, luminescence, 90 min; 100% = 57 uM dopamine signal; activation, % (concentration not given with the values); 360,000 tested, 0.084% active; in the data active means activation above about 40%
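DiscoveRx PathHunter D2 beta-arrestin cells (2,100/well) attached overnight, then compound-stimulated 90 min at 37 C in HBSS/10 mM HEPES/0.1% Tween-20 buffer; beta-galactosidase complementation read by luminescence after 1 h at ambient temperature. Dopamine 57 uM final (EC100) as control.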
D2 PAM-2: HTS Assay for Positive Allosteric Modulators of the Human D2 Dopamine Receptor: Primary Screen for Potentiators; D(2) dopamine receptor (Homo sapiens), P14416; HEK293 T-REx D2, calcium flux, EC20 dopamine potentiation; potentiation, % at 10 µM; 340,000 tested, 0.34% active; AID 485347, 2010;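 active means potentiation over 3 SD above the plate norm, cut at about 30% in these data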; further: 0% is about no effect
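Tetracycline-induced HEK293 T-REx cells force-coupled to calcium signalling expressed D2; compounds were pin-added after a 10 s baseline, read kinetically 180 s, then an EC20 dopamine challenge followed with a further 180 s calcium read.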
* marks the source's active call; other numbers are inactive results; x = no result given.

SMILES	D2 antag	D2 ag-1	D2 PAM-1	D2 ag-2	D2 PAM-2
Cn1c(-c2ccc(CN3CCCCC3)o2)nc2ccccc21	33.8*	-0.3	-42.4	-4.7	-21.1
O=C(N/C(=C/c1ccc(Br)cc1)C(=O)N1CCOCC1)c1ccc(Br)o1	-12.1	0.3	-4.7	2.1	86.1*
COc1ccccc1C(=O)Nc1ccnn1C1CCN(C(=O)c2ccoc2C)CC1	-11.6	0.7	-11.6	-0.8	0.7
CCOc1cc(-c2cc(-c3ccc(N)cc3)nc(N)c2C#N)ccc1O	5.5	-1.8	-11.2	7.6	3.1
COc1ccc(OC)c(/C=N/NC(=O)CCCC(=O)Nc2cccc(Br)c2)c1	68.5*	1.4	-11.7	-2.0	-4.4
N#Cc1cccc(C(c2nnnn2C2CCCC2)N2CCC(Cc3ccccc3)CC2)c1 (configuration not stated)	1.1	-0.1	1.1	-3.6	40.2*
COc1ccccc1OCCCCN1CCCCC1	x	x	-5.9	1.9	-19.4
CCOC(=O)c1cccc(NC(=O)c2ncoc2-c2ccco2)c1	x	x	x	x	9.5
Cc1ccc(NC(=O)CCC(=O)N/N=C/c2ccc(O)cc2)cc1	-24.6	0.4	-20.8	-4.2	-13.9
COc1cc(Br)c(CCNC(=O)c2ccco2)cc1OC	36.5*	0.2	-6.0	-2.3	-3.9
Cc1nc(N2CCC(C)CC2)c2nnn(Cc3ccccc3)c2n1	-24.3	0.4	-33.8	-0.9	33.9*
CCC(C)c1ccc(OCC(=O)Nc2ccc(-c3nc4ncccc4o3)cc2)cc1 (configuration not stated)	x	0.1	x	x	-0.5
COc1ccccc1COC(=O)c1cccc(S(=O)(=O)N2CCCC2)c1	41.7*	-0.2	-27.8	-3.4	7.4
CC(C)NCC(O)COc1ccc(CCOCC2CC2)cc1 (configuration not stated)	-5.2	1.7	-7.5	-5.7	-1.7
CCOc1ccccc1C1Nc2ccccc2-c2nnc(SCc3ccccc3)nc2O1 (configuration not stated)	x	x	x	x	-10.4
CC(=Nc1ccccc1)C1=C(O)C(Cc2ccc(O)cc2)NC1=O (configuration not stated)	x	x	-8.3	-1.4	x
CC(C)Sc1oc(-c2ccco2)nc1S(=O)(=O)c1ccccc1	32.7*	-2.6	-15.2	-2.6	-2.7
CC(=O)Nc1ccc(S(=O)(=O)Nc2ccccc2C(=O)N2CCCCC2)cc1	2.9	-1.2	-9.2	-3.7	30.9*
COc1cc(-c2nc(C(=O)NC3CCN(Cc4ccccc4)CC3)cc3c2[nH]c2ccccc23)cc(OC)c1OC	74.0*	-0.4	-90.3	-5.9	-23.9
COC(=O)c1ccc(NC(=S)N(Cc2cccnc2)Cc2ccco2)cc1	-4.8	0.0	6.1	7.3	12.2
O=C(O)c1cccc(-c2ccc(/C=N/Nc3ccc([N+](=O)[O-])cc3)o2)c1	3.2	35.7*	-9.0	-5.1	-2.1
CC(C)(C)C(=O)Cn1c(=O)n(-c2ccc(Cl)cc2)c(=O)c2c3c(sc21)CCCC3	x	0.4	x	x	25.1
Cc1ccc(C(=O)O)cc1NC(=O)c1cccs1	43.8*	-0.3	10.3	0.9	4.5
CON(C)S(=O)(=O)c1cccc(C(=O)Nc2ccc(S(=O)(=O)NC3=NCCCCC3)cc2)c1	32.7*	-0.7	-17.6	0.4	-4.5
Cc1ccc(NC(=O)C(=O)NCC(c2ccc3c(c2)OCO3)N2CCN(C)CC2)cc1C (configuration not stated)	x	0.7	x	x	2.3
SMILES	D2 antag	D2 ag-1	D2 PAM-1	D2 ag-2	D2 PAM-2
Cc1ccc(COC(=O)c2cccc(S(=O)(=O)N3CCCCCC3)c2)cc1	42.9*	0.8	-13.6	0.4	12.3
CCc1ccc(S(=O)(=O)Nc2ccc3c(c2)n(C)c(=O)c(=O)n3C)cc1	x	0.3	x	x	-11.0
CC(=O)Nc1ccc(C(=O)Nc2ccc(S(=O)(=O)N3CCOCC3)cc2)cc1	-5.8	0.6	0.7	4.2	3.0
CCn1ncc(/C=C2/SC(=S)NC2=O)c1C	12.2	32.8*	-13.3	-2.1	-11.6
Cc1ccc(C)c(CN2CCCN(Cc3ccccc3C)S2(=O)=O)c1	x	0.0	x	x	5.4
Clc1cccc(OCCCN2CCCC2)c1Cl	51.6*	0.4	-13.7	-4.8	-22.9
O=C(NCc1ccco1)c1ccc(S(=O)(=O)N2CCCc3ccccc32)cc1	40.0*	2.9	-4.0	1.1	-13.2
CCOc1ccccc1NC(=O)Cn1c(=O)oc2cc(S(=O)(=O)NCc3ccccc3)ccc21	x	-0.3	x	x	-9.4
COc1ccc(OC)c(NC(=O)NC2CCCCCCC2)c1	10.0	0.3	-41.1	14.8	-16.9
CC(C)c1ccc(S(=O)(=O)N2CCC(N3CCN(Cc4ccccc4)C(=O)C3=O)CC2)cc1	x	x	x	x	-3.9
COc1ccc(OCCCN2CCc3ccccc3C2)cc1	71.9*	-0.1	-26.4	-1.1	-12.9
Cc1ccc(/C=C/C(=O)c2cc(Br)ccc2OC(=O)c2ccco2)cc1	35.1*	1.4	-2.4	-3.2	-5.8
Cc1ccc(S(=O)(=O)N2CCN(C(=O)CCC(=O)Nc3ccc(Br)c(C)c3)CC2)cc1	x	x	-3.8	0.0	x
O=C(CNCc1cccs1)NC12CC3CC(CC(C3)C1)C2	6.5	29.6	8.8	13.9	-15.0
CSc1ccc(CCNS(=O)(=O)c2cc(-c3cc(C)no3)ccc2C)cc1	x	0.2	x	x	9.3
COc1ccc(S(=O)(=O)N(C)C)cc1NC(=O)Cc1cccs1	34.3*	-1.7	-18.2	-2.5	-7.6
COC(=O)CCC(=O)OC1(C)C(=O)C=C2C=C(C3CC3)N(Cc3ccc4c(c3)OCO4)C=C2C1=O (configuration not stated)	-4.7	-0.5	72.6*	8.7	18.9
COc1ccc(Nc2ccc3c(c2)=NC2(CCCCC2)[N+]=3[O-])cc1	3.8	-0.1	-14.0	-2.7	-7.3
NNC(=O)CN1C(c2ccc(Cl)cc2)=Nc2ccc(Br)cc2C1c1ccccc1 (configuration not stated)	x	0.3	-31.8	-1.9	-26.7
